Sampled rows, rich in hits. Any-hit rate of the full collection: about 4.4%.
SKKanGAS inh = S. pyogenes SKKanGAS growth inhibitors in kanamycin, primary screen, streptokinase expression inhibitor project, SKKanGAS strain, BacTiter-Glo luminescence; hit rate 1.3% among 300,000; 6 h; AID 1662, 2009; inhibition, % at 7.5 µM;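 active means mean replicate score, as percent of positive control median, at least 50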;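 further: strain carries kanamycin resistance gene driven by streptokinase promoter and grows in 40 µg/ml kanamycin; loss of luminescence reflects streptokinase promoter inhibition or plain growth inhibition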
PfHsp90 set2 = growth inhibition of PfHsp90-expressing yeast, primary screen, antimalarial PfHsp90 inhibitor project, S. cerevisiae, BacTiter-Glo luminescence, single point, set 2; AID 504621, 2011; hit rate 0.32% among 310,000; BacTiter-Glo ATP, 48 h; yeast lacking PDR1 and PDR3 efflux regulators; inhibition, % at 9.4 µM;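 active means every replicate shows inhibition above about 80%, whatever the replicate mean, limit read from the data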
tim23-1 inh = growth inhibitors of tim23-1 mutant yeast, primary screen, luminescence, uHTS. S. cerevisiae tim23-1 growth, BacTiter-Glo luminescence, 24 h. inhibition, % at 20 µM. hit rate 1.3% among 330,000. AID 463212, 2010;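 active means growth inhibition of the mutant yeast at or above 50%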;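 further: temperature-sensitive mutant grown at 25 °C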
tim10-1 inh = growth inhibitors of tim10-1 mutant yeast, primary screen, luminescence, uHTS; S. cerevisiae tim10-1 ts strain growth, BacTiter-Glo, 24 h; inhibition, % at 20 µM; hit rate 2.2% among 330,000; AID 463190, 2010;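 active means inhibition of at least 40%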;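 further: mutant grown at 25 °C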
TIM10 inh = growth inhibitors of isogenic TIM10 control yeast, primary screen, counter-screen for tim10-1 yeast inhibitor project, luminescence, uHTS | inhibition, % at 10 µM | hit rate 1.4% among 330,000 | S. cerevisiae TIM10 strain growth, BacTiter-Glo luminescence, 24 h | AID 463195, 2010;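 active means inhibition of 40% or more at the single tested concentration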;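 further: wild-type TIM10 isogenic control strain grown at permissive 25 °C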
TIM10 conf = growth inhibitors of wild-type TIM10 yeast, confirmation, counter-screen for tim10-1 synthetic lethality project, single concentration, luminescence, S. cerevisiae. hit rate 63% among 4,600. AID 463215, 2010. S. cerevisiae tim10 strain growth, BacTiter-Glo luminescence, 24 h. shares compounds with TIM10 inh. inhibition, % at 10 µM;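 active means inhibition of yeast growth at or above a set limit in either of two replicates at 10 µM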; further: this counterscreen used the strain with wild-type TIM10
A number is an active result; - = inactive; . = no result shown.

SMILES	SKKanGAS inh	PfHsp90 set2	tim23-1 inh	tim10-1 inh	TIM10 inh	TIM10 conf
O=C(Nc1ccc2oc(-c3ccccc3)nc2c1)c1ccc2c(c1)OCCO2	-	-	-	-	46	52
CCOc1ccc(/C=N/NC(=O)Nc2ccccc2)cc1	-	.	-	-	-	.
COc1ccccc1NC(=S)N(Cc1ccccn1)Cc1ccccc1Cl	-	-	-	-	-	.
Cc1cc(C)cc(C(=O)OCC(=O)NCc2ccco2)c1	.	-	-	-	-	.
COc1nccc(C(F)(F)F)c1C(=O)NC(=O)Nc1c(C)cccc1C	-	-	-	-	40	-
COc1ccc(/C(N)=N/OC(=O)c2ccc(OC)c([N+](=O)[O-])c2)cc1OC	-	-	-	-	-	.
O=C(Oc1cc2oc(=O)c3c(c2cc1Cl)CCCC3)c1ccco1	-	-	-	-	51	32
Cc1ccc2nc(Cl)c3nnnn3c2c1	-	107	-	-	55	71
CC(=O)N/N=C\c1cccc(OC/C=C/c2ccccc2)c1	.	-	-	-	-	.
COc1ccc(Cc2nnc(NC(=O)Nc3ccccc3F)s2)cc1OC	-	-	-	-	-	.
S=C(NCCc1ccccc1)Nc1ccc(Cl)cc1Cl	-	-	-	-	49	49
Cc1[nH]n(-c2ccccc2)c(=O)c1C(c1ccccc1C(=O)O)c1c(C)[nH]n(-c2ccccc2)c1=O	-	-	-	-	-	.
CN(C)CCCNc1cc(C(C)(C)C)nc2c(-c3ccc(Cl)cc3)cnn12	75	-	-	-	55	60
CCNS(=O)(=O)c1ccc(NC(=O)c2ccc(Cn3cc([N+](=O)[O-])cn3)o2)cc1	-	-	-	-	47	-
Cc1ccccc1CCNC(=O)c1ccc(Cl)c(S(=O)(=O)N2CC(C)OC(C)C2)c1 (stereo unspecified)	.	-	-	-	-	.
Cc1cnc(C(=O)OC(C(=O)Nc2cc(C(F)(F)F)ccc2Cl)c2ccccc2)cn1 (stereo unspecified)	-	-	-	-	98	-
COc1ccc(OC)c(NP2(=O)OCC(C)([N+](=O)[O-])CO2)c1 (stereo unspecified)	.	-	.	.	.	.
Cc1cc(N=NC(=O)c2ccccc2O)c2ccccc2c1O	.	-	-	-	-	.
CC(C)(C)c1nc(NC(=O)Nc2ccccc2)sc1Br	68	-	-	-	49	49
CN(C)c1ccc(C(O)Cc2nc3ccccc3n2C)cc1 (stereo unspecified)	-	-	-	-	-	.
COc1ccc(CCn2c(C)cc(C(=O)CCl)c2C)cc1OC	-	-	-	-	42	44
COc1ccccc1N=c1scc(-c2ccc3c(c2)NC(=O)CO3)n1CC1CCCO1 (stereo unspecified)	-	-	-	-	-	.
O=[N+]([O-])c1ccc(N/N=C\c2cccn2-c2ccccc2)nc1	-	-	-	-	43	-
COc1cccc(CN2CC(C(=O)NCc3cccc(N4CCCC4)c3)CCC2=O)c1 (stereo unspecified)	-	-	-	-	-	.
CCOc1ccc(Br)cc1S(=O)(=O)Nc1ncn[nH]1	-	-	-	-	-	.
SMILES	SKKanGAS inh	PfHsp90 set2	tim23-1 inh	tim10-1 inh	TIM10 inh	TIM10 conf
COc1ccc(NC(=O)C(=O)NCC2CCCN2S(=O)(=O)c2cc(C)ccc2C)cc1 (stereo unspecified)	-	.	-	-	-	.
Cc1ccc(NC(=O)CSc2nnc(-c3ccoc3C)n2CCCN(C)C)cc1Cl	-	-	-	-	-	.
Cc1ccc(/C=N/n2c(-c3cccc(Cl)c3)n[nH]c2=S)o1	-	.	-	-	42	-
Cc1ccc(/C=C/C(=O)N2CCN(S(=O)(=O)c3c(C)c(C)cc(C)c3C)CC2)o1	-	-	-	-	41	-
Cc1ccc(-c2nc(SC(C)C(=O)N3CCCC3)n[nH]2)cc1 (stereo unspecified)	-	-	-	-	-	.
CC(=O)Nc1ccc(NC(=S)NC(=O)C2CCCC2)cc1	-	-	-	-	-	.
COc1ccc(S(=O)(=O)c2snnc2C)cc1	-	-	-	-	-	.
CCCCOC(=O)Nc1nc2ccccc2s1	-	-	-	-	-	.
N#C/C(=C\c1ccc(C#N)cc1)C(=O)N1CCCC1	-	.	-	-	50	34
COCCn1c(C)cc(C(=O)COc2ncnc3ccc(Br)cc23)c1C	-	-	-	-	43	-
O=C(c1c(Cl)nc2sccn12)N(C(=O)c1c(Cl)nc2sccn12)c1ccc(Cl)cn1	-	-	-	-	42	-
CCC1C(c2ccccc2)N(C)C(c2ccccc2)CC1(O)c1ccccc1 (stereo unspecified)	-	-	-	-	44	34
CC1=CC(C)(C)N(C(=O)c2ccccc2)c2ccccc21	-	-	-	-	-	.
Cc1cc2n(n1)SC(Nc1cccc3ccccc13)N2 (stereo unspecified)	-	-	-	-	42	-
CCC(=O)C(C#N)(c1ccc(OC)c(OC)c1)C(C)C (stereo unspecified)	.	-	-	-	-	.
CCNC(=S)N/N=C/c1cc(C)n(-c2ccc(Cl)cc2)c1C	-	-	-	-	50	-
O=C(Cn1cnc2scc(-c3ccc(F)cc3)c2c1=O)NCC(c1ccco1)N1CCCC1 (stereo unspecified)	.	-	-	-	-	.
Clc1ccc2c(c1)C(N1CCNCC1)Cc1ccccc1S2 (stereo unspecified)	-	-	-	-	48	-
Cc1cc(C)c(-n2c(C)cc(/C=C3/NC(=O)NC3=O)c2C)c(C)c1	-	.	-	-	52	-
S=C(Nc1ccccc1Oc1ccccc1)NC1CCCC1	-	-	-	-	41	-
Cn1c(-c2ccsc2)c(-c2cccs2)c2cc(-c3ccc4cc[nH]c4c3)ccc21	.	-	-	-	-	.
Cc1ccc(CN2C(=O)C(C)(C)Oc3ccc(C(=O)N4CCCCC4)cc32)cc1	-	-	-	-	45	-
Cc1cccc(NC(=O)C2(c3ccccc3)CC2(Cl)Cl)c1 (stereo unspecified)	-	-	-	-	-	.
CCn1c(SCC(=O)N(C)C2CCCCC2)nc2cc(S(N)(=O)=O)ccc21	.	-	-	-	41	-
CCOC(=O)c1cc(-c2cccc([N+](=O)[O-])c2)n[nH]1	-	-	-	-	48	28
SMILES	SKKanGAS inh	PfHsp90 set2	tim23-1 inh	tim10-1 inh	TIM10 inh	TIM10 conf
CC(C)(C)CC(C)(C)NC(=O)Nc1cccc([N+](=O)[O-])c1	-	-	-	-	46	45
COc1cccc(/C=N/NC(=O)c2cnccn2)c1O	-	-	-	-	95	-
CC(NC(=O)/C(C#N)=C/c1ccc(Cl)c([N+](=O)[O-])c1)c1ccccc1 (stereo unspecified)	-	.	-	-	63	57
CCOc1ccc(C(=O)Nc2ccc(S(=O)(=O)N3C[C@@H]4C[C@@H](C3)c3cccc(=O)n3C4)cc2)cc1	.	-	-	-	-	.
CCCOc1ccccc1OCC(=O)Nc1cc(Cl)ccc1-n1cncn1	-	-	-	-	-	.
C[C@H](CO)N1C[C@H](C)[C@@H](CN(C)Cc2ccncc2)Oc2ccc(NC(=O)Cn3cnnn3)cc2C1=O	.	-	-	-	-	.

High-throughput results from PubChem BioAssay.
